Compound activity deposited in PubChem by The Scripps Research Institute Molecular Screening Center.
Most compounds without a hit are left out; they make up all but 1.8% or so of the library.
PME-1 primary = PME-1 (human) inhibition; Q9Y570; recombinant PME-1, FP-Rh probe fluorescence polarization; inhibition, % at 5.9 µM; actives 0.53% (n = 320,000); AID 2130;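 active = inhibition above the campaign mean of all compounds plus 3 SD, cut at about 26% in these data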;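 also: competitive labeling of PME-1 active site by serine hydrolase directed probe; inhibitors block probe labeling so polarization falls and inhibition rises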
PP1 inh = counter-screen for PP5 inhibitors: inhibitors of human PP1-alpha; purified PP1alpha, OMFP fluorescence; inhibition, % at 6.7 µM; actives 0.9% (n = 320,000); AID 2235;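 active = inhibition above the mean inhibition of all tested compounds plus 3 SD, computed separately for each screening campaign, cut at about 15% in these data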
LYPLA1 counter = blocks human lysophospholipase 1, a PME1 counter-screen | O75608 | recombinant LYPLA1, FP-Rh probe fluorescence polarization | inhibition, % at 5.9 µM | actives 0.16% (n = 320,000);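 active = inhibition above the mean of all tested compounds plus 3 SD, set per campaign, cut at about 14% in these data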;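 also: inhibitors block serine hydrolase probe labeling of LYPLA1 so polarization falls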
LYPLA2 inh = blocks human lysophospholipase 2, a PME1 counter-screen; O95372; recombinant LYPLA2, FP-Rh probe fluorescence polarization; inhibition, % at 5.9 µM; actives 0.38% (n = 320,000);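 active = inhibition above the screen-wide mean plus 3 SD, limit set per campaign, cut at about 26% in these data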
Fam108B inh = counter-screen for RBBP9 inhibitors: inhibitors of mouse Fam108B; inhibition, % at 9.51 µM; recombinant Fam108B, FP-Rh probe fluorescence polarization; actives 0.33% (n = 300,000);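 active = inhibition above the screen mean inhibition plus 3 SD, computed separately per campaign, cut at about 18% in these data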;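 also: inhibitors lower polarization as less probe binds the enzyme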
PP5 primary = PP5 (human) phosphatase inhibition. P53041. purified PP5c, OMFP substrate fluorescence. inhibition, % at 6.7 µM. actives 0.18% (n = 320,000). AID 1987;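 active = inhibition above the campaign's mean inhibition across all tested compounds plus 3 SD, cut at about 9.5% in these data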
Target sequence (P53041 whole entry, looked up): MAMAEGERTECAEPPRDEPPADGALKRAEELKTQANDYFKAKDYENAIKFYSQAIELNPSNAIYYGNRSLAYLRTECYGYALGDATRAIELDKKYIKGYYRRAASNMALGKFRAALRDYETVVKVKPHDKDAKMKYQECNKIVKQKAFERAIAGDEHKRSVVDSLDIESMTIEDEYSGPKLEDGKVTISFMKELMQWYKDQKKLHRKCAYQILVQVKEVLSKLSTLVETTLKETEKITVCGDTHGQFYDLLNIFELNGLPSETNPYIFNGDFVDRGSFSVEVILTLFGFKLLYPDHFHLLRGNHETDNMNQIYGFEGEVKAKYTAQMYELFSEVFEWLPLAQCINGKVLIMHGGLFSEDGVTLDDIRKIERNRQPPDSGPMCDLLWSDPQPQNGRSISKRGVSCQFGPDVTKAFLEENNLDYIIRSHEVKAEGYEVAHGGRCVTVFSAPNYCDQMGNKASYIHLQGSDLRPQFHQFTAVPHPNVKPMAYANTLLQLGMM
PP1 inh confirm = confirmation of human PP1 phosphatase inhibitors | shares compounds with PP1 inh | purified PP1alpha, OMFP substrate fluorescence | inhibition, % at 6.7 µM | actives 52% (n = 1,900);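 active = mean PP1 inhibition above a set limit taken from the earlier primary screen, cut at about 15% in these data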
PP5 counter = PP5 phosphatase inhibition, counter-screen for PP1 inhibitors. inhibition, % at 6.7 µM. shares compounds with PP1 inh. actives 4% (n = 1,900). purified PP5c, OMFP fluorescence. AID 2360;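 active = mean PP5 inhibition over triplicate wells above about 9.5% taken from the earlier PP1 screen, limit read from the data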
Large screens that a line does not name were inactive (follow-up assays come after a bar, where shown).

CC1CC(C)CN(S(=O)(=O)c2ccc(C(=O)Nc3nnc(C4CC4)o3)cc2)C1 (stereo unspecified)	PP1 inh 19 | PP1 inh confirm 27 | PP5 counter inactive
O=C(Cc1c(F)cccc1Cl)OCN1C(=O)c2ccccc2C1=O	none
O=C(O)c1ccccc1-c1nc2ccccc2c(=O)n1O	PP1 inh 24.6 | PP1 inh confirm 29.9 | PP5 counter inactive
COC(=O)c1ccc2c(c1)C(C)(C)C(/C=C/c1ccccc1O)=[N+]2C	PP1 inh 19 | PP1 inh confirm inactive | PP5 counter inactive
COc1ccc(OC)c(S(=O)(=O)Nc2c(NC3CCCCC3)c3ccccc3oc2=O)c1	none
O=c1c2ccccc2nc(/C=C/c2ccccc2)n1CCc1ccccc1	none
Nc1cc2nc3ccccc3oc-2cc1=O	PP1 inh 19 | PP1 inh confirm inactive | PP5 counter inactive
CCOc1ccccc1NC(=O)CSc1nc2nc(-c3cccs3)cc(C(F)(F)F)c2c(=O)[nH]1	PP1 inh 21 | PP1 inh confirm inactive | PP5 counter inactive
O=C(O)c1nc(-c2ccccc2)n(-c2ccc(Cl)cc2)n1	PP1 inh 18 | PP1 inh confirm 18 | PP5 counter inactive
O=C(CCN1C(=O)C2CCCCC2C1=O)N1CCN(S(=O)(=O)c2ccccc2)CC1 (stereo unspecified)	PP1 inh 33 | PP1 inh confirm inactive | PP5 counter inactive
O=C(COC(=O)/C(=C/c1cccs1)c1cccs1)NC(c1ccccc1)c1ccccc1	PP1 inh 20 | PP1 inh confirm inactive | PP5 counter inactive
Cc1ccnc(NC(=O)c2cccc(S(=O)(=O)N3CCN(c4ccc(F)cc4)CC3)c2)c1	none
COC(=O)c1sccc1NC(=O)c1c(F)c(F)c(F)c(F)c1F	none
O=C(Cc1ccccc1)Nc1ccc(N2CCCC2)cc1	PP1 inh 25.0 | PP1 inh confirm inactive | PP5 counter inactive
O=C(Cc1ccc(S(=O)(=O)N2CCOCC2)s1)N(Cc1ccccc1)c1ccccc1	PP1 inh 58.0 | PP1 inh confirm inactive | PP5 counter inactive
COc1cc(C2C(C(=O)c3ccc(C)o3)=C(O)C(=O)N2Cc2ccccc2)ccc1O (stereo unspecified)	none
COc1ccc(C(=O)NC(C)CCc2ccccc2)cc1 (stereo unspecified)	none
CCOc1ccc(OCCOC(=O)CN2C(=O)NC3(CCCC3)C2=O)cc1	none
CCc1nnc(NC(=O)CN2CCN(c3cccc(OC)c3)CC2)s1	PP1 inh 34 | PP1 inh confirm inactive | PP5 counter inactive
C=CCN(c1ccccc1)S(=O)(=O)c1cccc(C(=O)NC2CCN(Cc3ccccc3)CC2)c1	none
CS(=O)(=O)c1ccc(Cl)c(NC(=O)CSc2nnc(-c3cccs3)n2N)c1	none (no result: Fam108B inh)
COc1cccc(NC(=O)Nc2cc(C(=O)O)ccc2N2CC3CC(C2)c2cccc(=O)n2C3)c1 (stereo unspecified)	none
COc1ccccc1[C@@]1(C)ON(c2ccccc2C(F)(F)F)C1=O	none (no result: Fam108B inh)
O=C(O)C(Cc1ccccc1)N1C(=O)/C(=C/c2cccc3ccccc23)SC1=S (stereo unspecified)	PP1 inh 20 | PP1 inh confirm 32 | PP5 counter inactive
Cc1ccc(NC(=O)c2cc3ccccc3oc2=N)cc1	none
FC(F)(F)c1cc(CCN2CCNC[C@H]2Cc2cccc3ccccc23)cc(C(F)(F)F)c1	PP1 inh 22.5 | PP1 inh confirm inactive | PP5 counter inactive
Cc1cccc(NC(=O)c2nc[nH]c2C(=O)N[C@@H](Cc2ccccc2)C(=O)OCc2ccccc2)c1	none
Cc1ccc(OC(=O)c2ccc([N+](=O)[O-])cc2Cl)cn1	none
O=c1cc(-c2ccccc2)[nH]n1-c1nc2ccccc2s1	PP1 inh 18.1 | PP1 inh confirm inactive | PP5 counter inactive
COc1ccc(-c2nnc(NC(=O)c3ccc(S(=O)(=O)N4COCC4(C)C)cc3)o2)cc1	PP1 inh 29.7 | PP1 inh confirm 28.7 | PP5 counter inactive
COc1ccc(/C=N/Nc2nc(C(=O)O)cs2)cc1	PP1 inh 20 | PP1 inh confirm inactive | PP5 counter inactive
CCN(C(=O)C(C)N1C(=O)/C(=C/c2ccco2)SC1=S)C1CCS(=O)(=O)C1 (stereo unspecified)	none
